Data published in the supplement of paper PMC3334620.
Whole data set: some 33,000 sequences, median “E-score (-0.5 to 0.5)” near -0.01, cut for the highest 2% near 0.26. The full list was thinned out, with the highest values kept by preference.

target: Ste12 (UniProt P13574); experiment: PBM E-score (8-mer binding enrichment) (E-score (-0.5 to 0.5)); higher = stronger / more preferred TF binding; details: protein concentration: 200 nM; construct: GST-DNA-binding domain
In short: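 For each ungapped eight-base word taken together with its reverse complement, the Universal PBM Analysis Suite assigned an E-score. Binding data came from GST-tagged yeast transcription factors, applied at about 100-200 nM, on universal all-10-mer Agilent arrays made double-stranded by primer extension. Fluorescent anti-GST marked bound protein, and scans were normalised with masliner.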

Sequence of UniProt P13574 (P13574 whole entry, the tested form may be a part): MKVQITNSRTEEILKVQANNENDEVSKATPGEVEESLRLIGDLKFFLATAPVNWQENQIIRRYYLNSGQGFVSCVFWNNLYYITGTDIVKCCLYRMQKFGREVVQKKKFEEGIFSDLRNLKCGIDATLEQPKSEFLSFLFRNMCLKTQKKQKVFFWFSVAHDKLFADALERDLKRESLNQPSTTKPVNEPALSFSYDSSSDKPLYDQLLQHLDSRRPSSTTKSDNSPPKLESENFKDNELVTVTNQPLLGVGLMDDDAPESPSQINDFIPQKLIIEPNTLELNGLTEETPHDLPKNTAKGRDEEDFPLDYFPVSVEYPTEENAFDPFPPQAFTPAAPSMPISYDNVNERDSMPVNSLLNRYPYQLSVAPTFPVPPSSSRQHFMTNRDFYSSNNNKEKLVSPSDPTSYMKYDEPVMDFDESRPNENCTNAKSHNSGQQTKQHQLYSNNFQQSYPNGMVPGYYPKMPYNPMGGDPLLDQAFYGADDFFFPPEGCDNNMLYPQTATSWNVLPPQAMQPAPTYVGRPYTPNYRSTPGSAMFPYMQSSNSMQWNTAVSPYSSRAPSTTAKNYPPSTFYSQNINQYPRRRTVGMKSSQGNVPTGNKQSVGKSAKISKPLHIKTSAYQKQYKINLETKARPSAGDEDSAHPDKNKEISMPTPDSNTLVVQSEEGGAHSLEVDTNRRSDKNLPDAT

Sequence	PBM E-score
TTACCCAA	0.0694
CCAAACCC	0.194
TCAGGTCA	-0.015
CGCAGAAC	-0.122
CGACGCAG	-0.237
AAAAATTC	0.224
CGCGCGGA	0.0633
CAAATAAA	0.1
AGTTTCAG	0.464
CAGAGCAC	0.0445
TATGAAGA	0.0389
AAAGCGCC	-0.0182
GGTGTGAA	0.19
TAGATCGA	0.0552
AAGCAGAA	0.109
ATAGACGC	0.0365
AAGTCGTA	-0.129
CCCTGAGG	-0.213
CATATATC	0.0851
GTTTTGAA	0.189
ATATTTAC	0.219
AAAACTCG	0.125
AAAAATTT	0.138
AGAAGCAA	0.153
ATTTCATA	0.124

Sequence	PBM E-score
CTGTGGTA	-0.0102
AGCTTGAA	-0.0125
ACTTTAAA	0.275
CTTCAAAC	0.218
GTTAAAAC	0.174
CGTTACAG	0.146
CACCTATC	0.0217
ATAAACCG	0.0871
AATAAGAT	0.00235
AGTTTGCG	0.122
CTTACAAC	0.0334
CGGATGAG	-0.11
GAAACAGA	0.287
ATCAATTA	0.289
CCGAAACA	0.376
ATAAATAG	0.0906
CCCGAAAG	0.00951
AATGAAAC	0.44
AAAATTTT	0.311
TCGAAAAA	0.238
CACCAAAA	0.216
CTGTTACA	0.378
AGTAATAG	0.0705
GAATCTGA	-0.0846
ACCAGTCT	-0.25

Sequence	PBM E-score
GAGGTAAC	0.0397
ATATAGAT	0.179
AATTTAAT	0.159
ATCCCCTG	-0.157
AATTGAAT	0.131
TATTGGAA	-0.00217
CGTTTGAG	0.111
AGGAGGGG	0.285
CTCTGAAC	-0.092
TTCTAAAA	0.292
CAAATACC	0.185
ATAAACTC	0.125
GAACCGGA	-0.0365
CAAACCGA	0.0295
CCAAGAAA	0.0914
CGGATAAA	0.149
CGTGTGAC	-0.0425
AATTAAAA	0.308
AAATAAAA	0.291
ATTAAGGG	0.0581
TATACAAA	0.127
ATGAAACC	0.457
TTCTGAAA	0.365
CAATACAA	0.294
ATGCTTAG	-0.205

Sequence	PBM E-score
AAGAAATC	-0.0981
AGACCACA	-0.0546
TTGGAAAA	0.177
CCCCCTCC	-0.121
ACTACATG	0.0147
CTGTCAGA	0.0092
TCAAGGCA	-0.169
CCCGCACA	0.023
ACTTAGAT	-0.0771
CGTATACA	0.306
AATTAGGA	0.145
ATGGATTC	0.186
ACCACTTG	0.0214
AGTTGAGC	-0.152
AATGGGGT	-0.0055
AGTAGACG	-0.0195
ATATGATA	0.271
AGACCTAG	-0.0522
ATTTTAAA	0.348
ACTTTAAT	0.263
AATATATA	0.22
CTTGTTAC	0.129
AAACAATT	0.112
ACAACTTA	0.053
TAAAAACA	0.223

Sequence	PBM E-score
CGGCGAGA	-0.167
TGACATAA	0.268
CGTGGTAA	-0.0665
CCGGCCCG	0.00367
ACGTGAAA	0.323
AAGGTTTC	0.148
GGACATAA	0.0357
CCTCCCCG	0.283
GCCCTGGA	-0.235
AATAAACC	0.269
ATGAAACA	0.495
CAATATAG	0.117
GCCGAAAC	0.178
ACGTTGGC	-0.0145
TATTAACA	0.164
AATACAAG	0.302
TGCTTTAA	0.199
GAGAAAAA	0.147
GAGCGATC	-0.105
GATGGTTA	-0.0584
TGATTAAA	0.158
CAGCGACC	-0.0234
TCTTAAAA	0.156
TTGAAAAA	0.323
GCTTATCC	0.0792

Sequence	PBM E-score
ATTCAAAC	0.279
CATTGTGG	0.0722
AATCTCAT	0.165
CTAAATAA	0.0819
CTAACCTC	-0.0539
GATCAAGC	-0.0184
CAAACTAC	0.0311
ATAATACC	0.161
GGTTTGAA	0.297
GCTGAGCC	-0.0937
CCGGAACC	0.0511
ATGATGGG	-0.0865
AAAACGAA	0.237
TCACAGGA	0.122
AATTTTCA	0.165
AGTGCGCC	-0.156
CGTTACAA	0.314
AAACAAGC	0.202
ACAAACAC	0.266
ACGGTTTC	0.2
CCTTTCAA	-0.0319
TGTGAAAA	0.216
CAAGGAGG	-0.075
GATACATC	0.0608
CAAAATTG	0.0598

Sequence	PBM E-score
ACTCTGAT	0.146
CTGTATCA	0.207
AAACGATA	0.279
CACTGGAA	-0.101
CGGCGAAC	0.0131
TATAAATA	0.228
TGATAAAA	0.266
GGCAAGAA	0.0412
AGCTGAAC	-0.288
GTTTCACA	0.447
CCGAAACC	0.142
GGGTGGAC	-0.226
CGAAAAAC	0.0959
CTATTTAA	0.194
CGTAACAA	0.293
ATTAAATA	0.292
CAATCTCC	-0.00169
GCGCGCGA	0.154
CTAACGCA	-0.0702
AAAGAAAG	0.19
AGAACAAT	0.247
ATGACATA	0.222
TATATTAA	0.22
AAAATAAC	0.2
GCGTGACA	0.126

Sequence	PBM E-score
CACAATAG	0.227
GGTGGGAA	0.127
ACTGGTTG	0.0694
ACCTCATC	-0.0717
ACCGTTAC	-0.0206
CAGTTTCG	0.181
AGGGGAGA	-0.0864
ACTACTTC	-0.0884
CTTTCAGA	0.211
CTGAGTCA	0.0791
AAACGATT	0.165
ATTTTTGG	0.183
CAAGTTCG	-0.0514
TAATTGAA	0.0688
ACCTCCAC	-0.0491
AAACGGCG	0.149
GCAACAAC	-0.0707
GCGGCAGA	-0.128
ACGTTTCT	0.064
GGCAATAC	0.0406
AGGGCTCC	-0.236
ATACTAGG	0.119
ACGATGAC	-0.173
CGTGGCGC	-0.1
AAACAGTG	0.309

Sequence	PBM E-score
TCGAAACA	0.395
AACTTTTA	0.228
GTCGCTTA	-0.193
GGCTTTAA	0.0191
ATGTTTAA	0.0895
ATTTTTGC	0.236
ACATCCCC	0.321
ATAGTCAT	-0.141
CCATGGCG	-0.0357
ACTTATTA	0.264
ACTAGGTC	-0.114
CAAAGAAA	0.214
AGACAAGC	-0.0877
GAAACCCA	0.246
CCGCGCGC	0.24
GTCTAAAA	0.135
GCTGAAAA	0.17
AAAACATC	0.301
ATCACAGG	-0.0882
